From PubChem BioAssay
Rows were chosen to be rich in hits. Some 3.1% of all compounds tested hit in one or more screens of this group.
PAX8 inh HTS = lowers PAX8-driven luciferase in RMG-I cells | 360,000 compounds, 1.2% hits | RMG-I TPO-luciferase reporter, SteadyGlo, 24 h | inhibition, % at 12.6 µM | AID 652154;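 active = mean replicate inhibition at least 60% with every replicate also reaching 60%; inconclusive = only one of the two criteria is met; inactive = mean below 60% and not all replicates reaching 60%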;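 note: luciferase light reporting Pax8 driven TPO promoter activity; plate controls were median of neutral control wells for no effect and mitoxantrone controls for full effect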
EWS-Fli block = EWS/Fli transcriptional activity inhibition. A673 NR0B1-luciferase reporter, viability-normalised. inhibition, % at 12.6 µM. 350,000 compounds, 0.67% hits. AID 651661;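 active = mean inhibition of at least 50% after viability correction, with every replicate also passing that limit; inconclusive = mean reaches 50% but only one of two replicates passes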;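 note: firefly luciferase signal divided by Alamar Blue viability fluorescence both relative to DMSO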
TROY NFkB inh = blocks TROY-dependent signaling in reporter cells. Q293 LMP1-TROYcd NF-kB luciferase reporter, 4 h. inhibition, % at 10 µM. 360,000 compounds, 0.98% hits. AID 1347056;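 active = compounds whose plate-normalised and pattern-corrected inhibition of the luciferase reporter signal at the single screening dose is 50% or more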
EBV LMP1 NFkB = reduces LMP1-driven NF-kappaB luciferase signal. 350,000 compounds, 0.69% hits. LMP1-induced NF-kappaB luciferase reporter cells, luminescence. inhibition, % at 12.5 µM; in the data active = inhibition above about 41%; inconclusive = no clear call, values can overlap the other calls;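 note: 0% = neutral control wells and 100% = reference inhibitor control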
LGR2 inh = Drosophila LGR2 receptor signaling inhibition; inhibition, % at 9.99 µM; HEK293 LGR2, CRE-luciferase, bursicon-stimulated, 4 h; 380,000 compounds, 0.35% hits;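 active = drop in luminescence signal, shown as inhibition above about 50% in the replicate tests, limit read from the data, passing the limit was not always enough; inconclusive = probably only some replicates passing the limit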;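 note: agonist challenge used bursicon conditioned medium at about half maximal strength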
TWEAK Fn14 block = TWEAK-Fn14 signaling inhibition; TWEAK-stimulated Fn14 reporter cells, luciferase luminescence, 8 h; inhibition, % at 10 µM; 360,000 compounds, 2% hits; in the data active = inhibition above about 50%
Active calls of the source: *.

Results for CCOCCCNC(=O)/C(C#N)=C/c1ccc(Cl)c([N+](=O)[O-])c1 ?
PAX8 inh HTS: -3; EWS-Fli block: 65*; TROY NFkB inh: -3; EBV LMP1 NFkB: 58*; LGR2 inh: 90*; TWEAK Fn14 block: 11

What do the screens show for `COc1cccc(C(=O)Nc2ccc(-c3nc4ccccc4o3)c(O)c2)c1`?
TROY NFkB inh: 21; EBV LMP1 NFkB: -5; TWEAK Fn14 block: 6

What do the screens show for `COc1ccccc1CNc1nc(NCc2ccc(C)cc2C)c2sccc2n1`?
TROY NFkB inh: 33; TWEAK Fn14 block: 33

Results for COc1cc2ccnc(C=O)c2cc1OC ?
TROY NFkB inh: 2; EBV LMP1 NFkB: 11; TWEAK Fn14 block: 56*

How did CO/N=C/C(NC(=O)c1ccc(C(F)(F)F)cc1)C(=O)OC (stereo not drawn) do in these assays?
PAX8 inh HTS: 8; EWS-Fli block: 21; TROY NFkB inh: -13; EBV LMP1 NFkB: 3; LGR2 inh: 6; TWEAK Fn14 block: 8

How did Fc1ccc(Nc2nc(NCc3ccco3)c3ccccc3n2)cc1 do in these assays?
PAX8 inh HTS: 53; EWS-Fli block: 16; TROY NFkB inh: 46; EBV LMP1 NFkB: 12; LGR2 inh: 32; TWEAK Fn14 block: 62*

Results for Cc1ccc(S(=O)(=O)n2cc(-c3ccccc3)c(N)n2)cc1 ?
TROY NFkB inh: 12; EBV LMP1 NFkB: -4; LGR2 inh: 7; TWEAK Fn14 block: -8

How did O=C(c1ccco1)N1CCN(C(=O)C2CCCc3c2[nH]c2ccc(Cl)cc32)CC1 (stereo not drawn) do in these assays?
EBV LMP1 NFkB: 19; TWEAK Fn14 block: 66*

What do the screens show for `O=C(/C=C/Nc1ccccc1Br)c1ccccn1`?
TROY NFkB inh: 84*; EBV LMP1 NFkB: 74*; TWEAK Fn14 block: 104*

Results for CC(C)NC(=O)c1ccc2c3n(nc2c1)-c1ccccc1CO3 ?
PAX8 inh HTS: 3; EWS-Fli block: -2; TROY NFkB inh: 8; EBV LMP1 NFkB: 24; LGR2 inh: 37; TWEAK Fn14 block: 58*

Results for CCOc1ccccc1CNC(=O)Cn1nc(C)c2c(C)n(-c3ccc(C)cc3)nc2c1=O ?
TROY NFkB inh: 27; EBV LMP1 NFkB: 23; TWEAK Fn14 block: 58*

How did Cc1cc(CN2CCCC(CNC(=O)c3ccc(F)cc3)C2)cc(C)c1O (stereo not drawn) do in these assays?
PAX8 inh HTS: 6; EWS-Fli block: -7; TROY NFkB inh: 7; EBV LMP1 NFkB: -38; LGR2 inh: -2; TWEAK Fn14 block: -1

Results for C[C@@H]1CN([C@@H](C)CO)C(=O)c2ccccc2-c2ccccc2CO[C@@H]1CN(C)Cc1ccccc1C(F)(F)F ?
PAX8 inh HTS: 45; EWS-Fli block: 19; LGR2 inh: 11

How did Clc1cccc(Nc2ncnc3ccc(Br)cc23)c1 do in these assays?
EWS-Fli block: 4; TROY NFkB inh: 42; EBV LMP1 NFkB: 0; LGR2 inh: 16; TWEAK Fn14 block: 63*

Results for C[C@@H]1CN([C@@H](C)CO)C(=O)c2cc(NC(=O)Cc3ccccc3)ccc2O[C@@H](C)CCCCO[C@@H]1CN(C)C(=O)CCCN(C)C ?
PAX8 inh HTS: 3; EWS-Fli block: 7; LGR2 inh: -5

Results for CNC(=O)C[C@H]1CC[C@H]2[C@H](COc3ccc(NC(=O)c4ccc5c(c4)OCO5)cc3C(=O)N2C)O1 ?
PAX8 inh HTS: -12; EWS-Fli block: -8; LGR2 inh: -1

Results for C[C@@H]1CN([C@H](C)CO)C(=O)c2cc(C#Cc3ccccc3F)cnc2O[C@@H]1CN(C)C(=O)c1ccc2c(c1)OCO2 ?
EWS-Fli block: -16; LGR2 inh: 3

Results for O=C(Nc1ccc2c(c1)[C@H]1C[C@@H](CC(=O)N3CCCCC3)O[C@@H](CO)[C@H]1O2)C1CCC1 ?
PAX8 inh HTS: -7; EWS-Fli block: -3; LGR2 inh: 6

What do the screens show for `Cc1cc(/C=C\c2ccc3cc(N(C)C)ccc3[n+]2C)c(C)n1-c1ccccc1`?
TROY NFkB inh: 0; EBV LMP1 NFkB: 52*; TWEAK Fn14 block: 44

How did C[C@H]1CN([C@@H](C)CO)S(=O)(=O)c2ccc(C#Cc3ccc(F)cc3)cc2O[C@@H]1CN(C)C do in these assays?
PAX8 inh HTS: 13; EWS-Fli block: 35; LGR2 inh: -4

How did Cc1cc(C)c(-c2c(O)c3cccc4c3n(c2=O)CCC4)c(C)c1 do in these assays?
PAX8 inh HTS: 13; TROY NFkB inh: 3; EBV LMP1 NFkB: -1; TWEAK Fn14 block: 56*

Results for CC(C)[C@@H](CO)NC(=O)c1ccc2c3n(nc2c1)-c1ccccc1CO3 ?
PAX8 inh HTS: -32; EWS-Fli block: -48; TROY NFkB inh: 46; EBV LMP1 NFkB: 6; LGR2 inh: 19; TWEAK Fn14 block: 44

How did N#C/C(=C\c1cccs1)C(=O)NCc1ccccc1 do in these assays?
PAX8 inh HTS: -14; TROY NFkB inh: -42; EBV LMP1 NFkB: 2; LGR2 inh: -20; TWEAK Fn14 block: -11

Results for O=C(Cc1cccnc1)N1[C@@H](CO)[C@@H]2c3ccccc3NC[C@@H]21 ?
PAX8 inh HTS: -16; EWS-Fli block: -2; LGR2 inh: 2

Results for COc1ccc2cc3cc(C(=O)NC4CC4)sc3nc2c1 ?
PAX8 inh HTS: 23; EWS-Fli block: 45; TROY NFkB inh: 27; EBV LMP1 NFkB: 3; LGR2 inh: inconclusive; TWEAK Fn14 block: 67*

How did O=C(c1cc(COc2ccc3c(c2)CCCC3)on1)N1CCCC1 do in these assays?
PAX8 inh HTS: -242; EWS-Fli block: -115; TROY NFkB inh: -76; EBV LMP1 NFkB: 73*; LGR2 inh: -42; TWEAK Fn14 block: -13

How did Cc1ccc(C2=NN(C(=O)CCl)C(c3ccco3)C2)o1 (stereo not drawn) do in these assays?
PAX8 inh HTS: -16; EWS-Fli block: 49; TROY NFkB inh: -2; EBV LMP1 NFkB: 21; LGR2 inh: -1; TWEAK Fn14 block: 55*
